The labels stand for the following.
B1: unnamed (peptide)
chain: KNPRRQLQIPRQQPS
B2: unnamed (peptide)
chain: NFFRKKLGIPRKLKR

One test addresses SpBzz1-D2. Briefly: SPOT peptide array binding signal intensity (averaged, normalized) (arbitrary units (background-subtracted, floor 0; scale differs between SH3 domains)); higher = stronger binding of the SH3 domain to the peptide. The method, boiled down:
(§1)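 The binding signal is the normalized, background-subtracted spot intensity averaged over replicates; its arbitrary units differ between domains. It was obtained by incubating 10 μg/ml GST-fused SH3 domains from four yeast species overnight at 4°C in TBS-based blocking buffer on cellulose membranes with synthetic 15-mer peptides, cysteines replaced by serines, then detecting with anti-GST antibody, HRP anti-mouse secondary and luminol.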
Regarding B1, the “SPOT peptide array binding signal intensity” value came out at 0.5.

Another test concerns the target SpCyk3. The description is as above. Summed up:
as §1
For B1, the “SPOT peptide array binding signal intensity” value came to 1.

The next test has as its target SpHof1. Described as above. Summed up:
as §1
For B1, the “SPOT peptide array binding signal intensity” value turned out to be 126.

The target of another test is SpHof1-2. Described as above. Summed up: as §1
For B1, the “SPOT peptide array binding signal intensity” value was 11.5.

Another test concerns the target SpHof1-3. The description is as above. The method, boiled down: as §1
With B1, the “SPOT peptide array binding signal intensity” value amounted to 266.

The next test addresses SpHse1. The test is described as above. The method, boiled down:
as §1
Take B1: the “SPOT peptide array binding signal intensity” value was determined as 260.

In the next test the target is SpLsb1. The description is as above. The method, boiled down:
as §1
Consider B1, for which the “SPOT peptide array binding signal intensity” value came to 54.2.

The target in the next test is SpLsb4. The description is as above. Summed up: as §1
B1: the “SPOT peptide array binding signal intensity” value came to 129.

For the next test, the target named is SpMyo1. Described as above. Summed up:
as §1
In the case of B1, the “SPOT peptide array binding signal intensity” value turned out to be 2.

The next test addresses SpNbp2. The test is described as above. The method, boiled down: as §1
With B1, the “SPOT peptide array binding signal intensity” value came out at 53.

The target in a further test is SpPex13. Described as above. Summed up: as §1
Consider B1, for which the “SPOT peptide array binding signal intensity” value stood at 5.

The next test concerns the target SpRvs167. The test is described as above. Summed up:
as §1
For the molecule B1, the “SPOT peptide array binding signal intensity” value turned out to be 16.7.

A further test deals with SpSla1-D1-D2. Described as above. Summed up: as §1
As for B1, the “SPOT peptide array binding signal intensity” value was 3.5.

The target in the next test is SpSla1-D3. Described as above. Summed up: as §1
In the case of B1, the “SPOT peptide array binding signal intensity” value is 2.

In the next test the target is AgAbp1. The description is as above. The method, boiled down:
as §1
On to B2, for which the “SPOT peptide array binding signal intensity” value was found to be 227.

A further test addresses AgBbc1. The description is as above. The method, boiled down: as §1
For the molecule B2, the “SPOT peptide array binding signal intensity” value was determined as 12.

The target of another test is AgBem1-D1. The test is described as above. Summed up: as §1
In the case of B2, the “SPOT peptide array binding signal intensity” value is 94.

In the next test the target is AgBzz1-D1. Described as above. The method, boiled down: as §1
Turning to B2, the “SPOT peptide array binding signal intensity” value is 20.

The target of the next test is AgBzz1-D2. The description is as above. The method, boiled down:
as §1
Regarding B2, the “SPOT peptide array binding signal intensity” value amounted to 45.

In another test the target is AgCyk3. The description is as above. Summed up:
as §1
For the molecule B2, the “SPOT peptide array binding signal intensity” value turned out to be 1.5.

The target in a further test is AgFus1. The test is described as above. Summed up: as §1
Take B2: the “SPOT peptide array binding signal intensity” value is 142.

A further test deals with AgHof1. The test is described as above. Summed up:
as §1
With B2, the “SPOT peptide array binding signal intensity” value came to 13.2.

A further test has as its target AgHse1. Described as above. Summed up: as §1
With B2, the “SPOT peptide array binding signal intensity” value was determined as 1980.

The next test deals with AgLsb1. The test is described as above. Summed up:
as §1
B2: the “SPOT peptide array binding signal intensity” value stood at 3.5.

Another test deals with AgLsb4. The test is described as above. Summed up:
as §1
With B2, the “SPOT peptide array binding signal intensity” value was 99.

The target of another test is AgMyo5. The description is as above. Summed up: as §1
As to B2, the “SPOT peptide array binding signal intensity” value came out at 2.

The next test has as its target AgNbp2. The test is described as above. Summed up:
as §1
Regarding B2, the “SPOT peptide array binding signal intensity” value is 44.

Another test deals with AgRvs167. Described as above. Summed up: as §1
Turning to B2, the “SPOT peptide array binding signal intensity” value turned out to be 5.33.

A further test addresses AgSho1. The description is as above. The method, boiled down:
as §1
B2: the “SPOT peptide array binding signal intensity” value was 73.

For a further test, the target named is AgSla1-D1-D2. Described as above. Summed up:
as §1
In the case of B2, the “SPOT peptide array binding signal intensity” value was 368.

The target of the next test is AgSla1-D3. Described as above. The method, boiled down: as §1
With B2, the “SPOT peptide array binding signal intensity” value turned out to be 1.5.

The target of another test is CaAbp1-D1. Described as above. Summed up:
as §1
B2: the “SPOT peptide array binding signal intensity” value stood at 1000.

The target in another test is CaAbp1-D2. Described as above. Summed up: as §1
Regarding B2, the “SPOT peptide array binding signal intensity” value amounted to 1180.

Another test has as its target CaBbc1. Described as above. Summed up:
as §1
Turning to B2, the “SPOT peptide array binding signal intensity” value came out at 31.5.

The next test concerns the target CaBem1-D1. The test is described as above. Summed up:
as §1
Regarding B2, the “SPOT peptide array binding signal intensity” value is 4.

The target of a further test is CaBzz1-D1. The test is described as above. The method, boiled down: as §1
Take B2: the “SPOT peptide array binding signal intensity” value turned out to be 47.5.

The target in a further test is CaBzz1-D2. The test is described as above. The method, boiled down: as §1
In the case of B2, the “SPOT peptide array binding signal intensity” value was 26.

The next test has as its target CaCyk3. Described as above. Summed up:
as §1
As to B2, the “SPOT peptide array binding signal intensity” value is at most 0.

The next test deals with CaFus1. The description is as above. The method, boiled down: as §1
For B2, the “SPOT peptide array binding signal intensity” value is 729.

A further test concerns the target CaHof1. The description is as above. Summed up: as §1
On to B2, for which the “SPOT peptide array binding signal intensity” value was 0.5.

The target in another test is CaHse1. The test is described as above. Summed up: as §1
Regarding B2, the “SPOT peptide array binding signal intensity” value is 37.2.

The next test concerns the target CaLsb1. The description is as above. The method, boiled down:
as §1
In the case of B2, the “SPOT peptide array binding signal intensity” value was 1.

The target in the next test is CaLsb4. The test is described as above. The method, boiled down: as §1
Turning to B2, the “SPOT peptide array binding signal intensity” value was at most 0.

For the next test, the target named is CaMyo5. Described as above. The method, boiled down:
as §1
For B2, the “SPOT peptide array binding signal intensity” value was 0.75.

(Values after the supplement of paper PMC4466140.)
